# This is part of a sample that, as a whole, favours compounds with a hit. Of some 83,000 tested, about 20% had one in any assay.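 Plates (96-well) were seeded with cells, treated with compound at one concentration, and incubated for 48 hours before percent growth was determined.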 Values without a mark were called inactive. The source made the active and inactive calls. The calls were made as follows: active = growth percent below 10; inactive = the rest.
# Tests used:
# Assay in all cases: NCI-60 one-dose screen, 48 h (100 = growth as untreated, 0 = no growth, -100 = all killed)
# Settings in all cases: 10 µM unless noted
# DU-145 prostate = tested on: DU-145 prostate
# K-562 leukemia = tested on: K-562 leukemia
# MALME-3M melanoma = tested on: MALME-3M melanoma
# MDA-MB-231 breast = tested on: MDA-MB-231 breast
# RXF 393 renal = tested on: RXF 393 renal
# SF-268 CNS = tested on: SF-268 CNS
# SF-295 CNS = tested on: SF-295 CNS
# SF-539 CNS = tested on: SF-539 CNS
# UACC-257 melanoma = tested on: UACC-257 melanoma
# M14 melanoma = tested on: M14 melanoma
Compound,growth (DU-145 prostate),growth (K-562 leukemia),growth (MALME-3M melanoma),growth (MDA-MB-231 breast),growth (RXF 393 renal),growth (SF-268 CNS),growth (SF-295 CNS),growth (SF-539 CNS),growth (UACC-257 melanoma),growth (M14 melanoma)
CCCCCOc1ccc(C(=O)/C(Br)=C/C(=O)O)cc1,106%,60.1%,130%,109%,95.2%,97.5%,112%,100%,106%,56.8%
Cc1ccc(C(C(N)=O)C(C(N)=O)c2ccccc2)cc1 (stereo not given),111%,90.9%,129%,123%,104%,104%,114%,119%,102%,108%
CCCCC(=O)c1ccco1,98.6%,104%,103%,98.7%,97.6%,96%,101%,99.5%,105%,90.6%
Cc1ccccc1NC(=O)c1sc2nc(C)c(C(=O)/C=C/c3ccccc3)cc2c1N,10.5%,13%,59.7%,3.85% (active),-26.7% (active),11.8%,14%,-34.4% (active),68.5%,4.85% (active)
Cc1c(-n2nnc(-c3nc4ccccc4s3)c2N)c(=O)n(-c2ccccc2)n1C,115%,102%,97.6%,113%,121%,99.8%,103%,92.2%,102%,110%
C=C1C(=O)O[C@H]2[C@H]1CC/C(COC(=O)CCSCCC(=O)OC/C1=C/CC[C@@]3(C)O[C@H]3[C@H]3OC(=O)C(=C)[C@@H]3CC1)=C\CC[C@@]1(C)O[C@@H]21,20.1%,2.89% (active),-13.7% (active),-52.1% (active),-95.3% (active),24.2%,62.7%,-15.1% (active),-13.7% (active),-12% (active)
CC(=O)Cc1nsc(NC(=O)c2cc(-c3cc(Cl)cc(Cl)c3)oc2C)n1,108%,100%,111%,104%,105%,88.1%,99.4%,98.5%,89%,105%
CN(C)c1ccc(Nc2cc(-c3cccc(OC(F)(F)F)c3)nc3ccc(N4CCCC4)cc23)cc1,50.3%,-20.9% (active),-90.4% (active),12.3%,88.8%,-13.4% (active),108%,91.6%,14.1%,-76.3% (active)
Nc1c(C(=O)Nc2ccncc2)sc2nc3c(cc12)CCCCCC3,93.2%,64%,108%,103%,88.5%,100%,82.3%,79.9%,91.1%,100%
C=CCn1c(SCC(=O)NCc2cc(C)c(O)c(C)c2)nc2ccc(Cl)cc2c1=O,105%,58.6%,98.8%,111%,98.6%,99.2%,91.1%,101%,102%,115%
CC(=O)OC[C@]12CCC(C)(C)C[C@H]1[C@@]1(O)[C@H](O)C[C@@H]3[C@@]4(C)CCCNC(C)(C)[C@@H]4CC[C@@]3(C)[C@]1(C)CC2,111%,106%,106%,103%,117%,106%,102%,103%,101%,92.4%
O=C1c2cc(Cl)ccc2S(=O)(=O)c2c(NCCCNCCO)nc3ccccc3c21,-24.7% (active),0.0837% (active),-81.4% (active),-70.7% (active),-36.5% (active),31.8%,40.6%,-18% (active),10.3%,-37.9% (active)
COC(=O)c1cc(-c2ccc(S(C)(=O)=O)cc2)[nH]c1N/N=C/c1c(Cl)cccc1Cl,4.36% (active),-1.67% (active),4.13% (active),50.9%,-2.32% (active),37.1%,-28.2% (active),-19.8% (active),60.3%,-8.67% (active)
COc1ccc2[nH]cc(-c3nc(-c4cn(C)c5c(Cl)nccc45)cs3)c2c1,40.7%,17.9%,72.1%,48.2%,32.5%,73%,37.9%,23.3%,-33% (active),14%
COc1ccc2c(c1)[n+]([O-])c(C(=O)/C=C/C=C(\Cl)c1cc(OC)c(OC)c(OC)c1)c(C)[n+]2[O-],96.7%,110%,61.5%,74.9%,47.8%,47.1%,21.3%,66.8%,108%,102%
O=C(Cn1c2c(c3ccccc31)CCCC2)Nc1ccc(-c2nc3ccccc3s2)cc1,98.8%,74.4%,105%,96%,105%,97.6%,103%,102%,106%,108%
O=C1N(Cc2ccccc2Cl)c2ccccc2C12NN=C(c1cccc(Cl)c1)S2 (stereo not given),-46.2% (active),10.1%,-23.6% (active),-4.77% (active),-73% (active),26.2%,-44.9% (active),6.32% (active),18.9%,4.67% (active)
COc1ccc(-c2csc(N(C(=O)N3CCN(c4cc5c(cc4F)c(=O)c(C(=O)O)cn5C4CC4)CC3)c3ccccc3)n2)cc1,17.6%,14%,9.18% (active),28.3%,35.8%,22.9%,3.69% (active),9.1% (active),12.4%,26.6%
COc1cc(-c2nc(SCCC(C)C)nc(Nc3ccccc3Cl)c2C#N)cc(OC)c1OC,97.7%,95.1%,105%,81.5%,117%,85.7%,100%,95.6%,127%,96.6%
O=C1/C(=C/c2ccc(Cl)cc2)COc2ccc(O)cc21,89.7%,2.41% (active),94.9%,86%,97.9%,79.3%,101%,88.1%,104%,86%
CCCCCCCCn1ccc2cc(NC(=O)CN3CCN(c4nc(C)cc(Cl)n4)CC3)ccc21,101%,85.2%,91.5%,107%,103%,96.3%,102%,107%,114%,96.1%
CNC(=O)c1c(NC(=O)c2ccc(C(F)(F)F)cc2)sc2c1CCC(=O)C2,29%,7.84% (active),-9.54% (active),-37.1% (active),-7.89% (active),9.61% (active),-9.06% (active),-58.6% (active),1.26% (active),-11.6% (active)
C#Cc1cccc(Nc2ncnc3ccc(-c4cnc(N)nc4)cc23)c1,18.9%,53.2%,9.03% (active),12.8%,-15.3% (active),32.7%,26.2%,32.4%,80.7%,36.8%
Cc1cnc(C(=O)NNc2nc3sc4c(c3c(=O)n2C)C(C)CCC4)cn1 (stereo not given),7.49% (active),6.51% (active),-22.3% (active),-3.01% (active),-12.6% (active),5.92% (active),8.03% (active),-21.1% (active),-11.3% (active),-15.7% (active)
N=C(N)c1ccc(-c2ccc(-c3ccc(F)cc3)o2)o1,28.7%,-28.5% (active),41.6%,8.5% (active),39.6%,30%,31.4%,21.9%,57.7%,-54.1% (active)
